Laboratory results as given in the supplement of paper PMC11732987, “Enantioselective OTUD7B fragment discovery through chemoproteomics screening and high-throughput optimisation” (Communications Chemistry, 2025).

Key:
Experiment in all cases: log2 ratio of Biotin-Ahx-Ub-VS probe labelling (fragment/DMSO); higher = less target engagement (more negative = stronger competition), active = hit call of the paper (q ≤ 0.05, log2 ratio ≤ -1)
Conditions in all cases: compound concentration: 200 uM; treatment time: 3 h
USP42 = molecular target: T1, USP42 (UniProt Q9H9J4)
T1 sequence (whole entry): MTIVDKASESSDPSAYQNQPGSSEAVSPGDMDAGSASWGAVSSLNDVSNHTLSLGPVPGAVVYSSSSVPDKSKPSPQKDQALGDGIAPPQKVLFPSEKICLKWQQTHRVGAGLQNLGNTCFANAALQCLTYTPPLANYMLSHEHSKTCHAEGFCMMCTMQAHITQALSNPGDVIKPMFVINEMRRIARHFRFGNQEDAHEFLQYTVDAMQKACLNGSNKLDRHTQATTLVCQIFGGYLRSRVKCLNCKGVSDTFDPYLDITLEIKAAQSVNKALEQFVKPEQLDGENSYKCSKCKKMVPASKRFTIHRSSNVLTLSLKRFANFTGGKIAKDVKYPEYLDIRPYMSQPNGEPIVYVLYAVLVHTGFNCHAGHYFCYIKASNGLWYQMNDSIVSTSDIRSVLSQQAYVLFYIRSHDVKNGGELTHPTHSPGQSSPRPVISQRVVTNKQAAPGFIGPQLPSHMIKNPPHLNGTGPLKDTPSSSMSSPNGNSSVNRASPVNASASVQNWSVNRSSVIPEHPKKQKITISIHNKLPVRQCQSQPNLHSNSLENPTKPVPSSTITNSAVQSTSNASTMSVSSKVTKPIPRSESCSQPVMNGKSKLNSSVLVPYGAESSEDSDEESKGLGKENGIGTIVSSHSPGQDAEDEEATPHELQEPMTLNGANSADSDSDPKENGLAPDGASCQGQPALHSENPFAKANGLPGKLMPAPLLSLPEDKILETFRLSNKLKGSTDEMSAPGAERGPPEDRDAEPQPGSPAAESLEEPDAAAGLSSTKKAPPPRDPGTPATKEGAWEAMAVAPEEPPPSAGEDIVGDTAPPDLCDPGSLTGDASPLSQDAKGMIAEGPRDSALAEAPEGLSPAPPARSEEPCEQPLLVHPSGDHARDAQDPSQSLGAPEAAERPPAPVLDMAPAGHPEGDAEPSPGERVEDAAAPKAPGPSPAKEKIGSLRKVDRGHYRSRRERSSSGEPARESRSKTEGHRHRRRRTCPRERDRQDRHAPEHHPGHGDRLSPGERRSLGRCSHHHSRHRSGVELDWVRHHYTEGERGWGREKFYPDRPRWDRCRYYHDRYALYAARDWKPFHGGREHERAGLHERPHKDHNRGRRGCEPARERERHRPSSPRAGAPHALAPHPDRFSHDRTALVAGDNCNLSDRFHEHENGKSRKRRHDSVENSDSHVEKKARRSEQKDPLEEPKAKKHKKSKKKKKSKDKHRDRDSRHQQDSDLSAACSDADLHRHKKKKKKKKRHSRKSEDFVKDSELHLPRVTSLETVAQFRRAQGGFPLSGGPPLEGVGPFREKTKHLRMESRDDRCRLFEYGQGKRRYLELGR
In short: (§1)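 Triplicate samples of HEK293T lysate, 495 µg each, received fragment at 200 µM or vehicle for 3 h, followed by Biotin-Ahx-Ub-VS (0.5 µM final) for 1 h. After NeutrAvidin enrichment of labelled DUBs and LysC/trypsin digestion, peptides were run by diaPASEF LC-MS/MS. The values are average log2 fragment/vehicle ratios from global-median-normalised Spectronaut label-free quantities, tested by unpaired t-test on proteins having ≥2 unique peptides.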

USP46 = USP46 (UniProt P62068)
In short: as §1

USP47 = molecular target: T2, USP47 (UniProt Q96K76)
T2 sequence (whole entry): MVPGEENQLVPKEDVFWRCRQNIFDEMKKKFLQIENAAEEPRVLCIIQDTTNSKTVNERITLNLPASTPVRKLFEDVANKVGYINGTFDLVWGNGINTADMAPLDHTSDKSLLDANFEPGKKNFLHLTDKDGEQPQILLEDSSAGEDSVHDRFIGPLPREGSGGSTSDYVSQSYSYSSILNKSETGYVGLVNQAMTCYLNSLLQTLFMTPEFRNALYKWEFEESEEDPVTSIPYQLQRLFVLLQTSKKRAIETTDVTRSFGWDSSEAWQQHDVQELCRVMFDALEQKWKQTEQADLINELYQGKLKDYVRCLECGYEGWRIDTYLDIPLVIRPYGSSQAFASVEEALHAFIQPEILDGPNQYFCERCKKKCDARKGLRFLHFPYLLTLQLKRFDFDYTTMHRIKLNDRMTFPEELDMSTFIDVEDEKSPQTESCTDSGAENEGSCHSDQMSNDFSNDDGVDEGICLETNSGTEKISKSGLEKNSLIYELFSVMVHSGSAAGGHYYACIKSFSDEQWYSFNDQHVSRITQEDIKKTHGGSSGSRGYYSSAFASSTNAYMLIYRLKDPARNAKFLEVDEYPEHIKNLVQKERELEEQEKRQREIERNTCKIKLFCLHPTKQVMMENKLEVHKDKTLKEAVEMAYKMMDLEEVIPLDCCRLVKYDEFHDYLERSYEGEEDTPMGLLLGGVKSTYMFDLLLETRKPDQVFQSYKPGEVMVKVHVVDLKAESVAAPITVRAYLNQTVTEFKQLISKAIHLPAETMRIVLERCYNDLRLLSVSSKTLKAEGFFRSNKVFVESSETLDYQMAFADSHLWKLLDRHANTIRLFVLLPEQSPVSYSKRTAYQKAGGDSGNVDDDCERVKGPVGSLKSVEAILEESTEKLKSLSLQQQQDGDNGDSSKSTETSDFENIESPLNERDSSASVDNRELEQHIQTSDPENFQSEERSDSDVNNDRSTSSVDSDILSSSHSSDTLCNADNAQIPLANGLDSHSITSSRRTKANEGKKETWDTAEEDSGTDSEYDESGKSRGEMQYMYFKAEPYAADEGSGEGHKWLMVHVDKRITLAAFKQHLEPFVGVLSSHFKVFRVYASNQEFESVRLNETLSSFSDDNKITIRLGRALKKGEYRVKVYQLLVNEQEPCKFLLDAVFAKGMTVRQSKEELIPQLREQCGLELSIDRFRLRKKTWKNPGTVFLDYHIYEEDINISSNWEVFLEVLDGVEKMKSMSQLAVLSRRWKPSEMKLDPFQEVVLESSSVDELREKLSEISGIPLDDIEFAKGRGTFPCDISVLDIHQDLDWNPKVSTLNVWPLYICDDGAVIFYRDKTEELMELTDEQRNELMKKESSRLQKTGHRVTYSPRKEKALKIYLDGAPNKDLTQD
In short: as §1

USP48 = molecular target: T3, USP48 (UniProt Q86UV5)
T3 sequence (whole entry): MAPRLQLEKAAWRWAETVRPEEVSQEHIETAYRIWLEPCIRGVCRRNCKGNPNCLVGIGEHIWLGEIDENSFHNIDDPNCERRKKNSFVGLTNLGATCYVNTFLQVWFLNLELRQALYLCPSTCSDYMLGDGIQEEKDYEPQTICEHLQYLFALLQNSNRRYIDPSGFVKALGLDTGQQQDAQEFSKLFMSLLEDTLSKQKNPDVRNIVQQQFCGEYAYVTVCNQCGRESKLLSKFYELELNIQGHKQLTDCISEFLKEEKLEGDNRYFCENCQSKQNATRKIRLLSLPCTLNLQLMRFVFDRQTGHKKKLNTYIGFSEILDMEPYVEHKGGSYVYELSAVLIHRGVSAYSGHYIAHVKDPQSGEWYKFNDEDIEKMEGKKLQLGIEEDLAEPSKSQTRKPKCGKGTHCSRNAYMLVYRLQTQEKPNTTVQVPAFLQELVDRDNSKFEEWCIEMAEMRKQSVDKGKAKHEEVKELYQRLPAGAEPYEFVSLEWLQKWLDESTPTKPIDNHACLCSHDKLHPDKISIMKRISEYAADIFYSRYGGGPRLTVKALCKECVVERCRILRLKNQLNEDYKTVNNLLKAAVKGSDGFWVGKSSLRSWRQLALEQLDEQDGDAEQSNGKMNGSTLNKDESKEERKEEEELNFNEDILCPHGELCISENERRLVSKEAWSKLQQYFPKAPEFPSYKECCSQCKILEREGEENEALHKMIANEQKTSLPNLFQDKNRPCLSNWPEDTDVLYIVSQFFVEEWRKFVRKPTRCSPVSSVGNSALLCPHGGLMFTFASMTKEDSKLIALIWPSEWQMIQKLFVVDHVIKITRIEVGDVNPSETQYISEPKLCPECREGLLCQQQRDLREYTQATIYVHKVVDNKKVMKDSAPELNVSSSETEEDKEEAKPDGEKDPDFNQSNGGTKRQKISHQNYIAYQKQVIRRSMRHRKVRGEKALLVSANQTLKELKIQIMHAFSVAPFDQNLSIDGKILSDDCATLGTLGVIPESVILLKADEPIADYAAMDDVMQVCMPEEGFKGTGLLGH
In short: as §1

USP5 = molecular target: T4, USP5 (UniProt P45974)
T4 sequence (whole entry): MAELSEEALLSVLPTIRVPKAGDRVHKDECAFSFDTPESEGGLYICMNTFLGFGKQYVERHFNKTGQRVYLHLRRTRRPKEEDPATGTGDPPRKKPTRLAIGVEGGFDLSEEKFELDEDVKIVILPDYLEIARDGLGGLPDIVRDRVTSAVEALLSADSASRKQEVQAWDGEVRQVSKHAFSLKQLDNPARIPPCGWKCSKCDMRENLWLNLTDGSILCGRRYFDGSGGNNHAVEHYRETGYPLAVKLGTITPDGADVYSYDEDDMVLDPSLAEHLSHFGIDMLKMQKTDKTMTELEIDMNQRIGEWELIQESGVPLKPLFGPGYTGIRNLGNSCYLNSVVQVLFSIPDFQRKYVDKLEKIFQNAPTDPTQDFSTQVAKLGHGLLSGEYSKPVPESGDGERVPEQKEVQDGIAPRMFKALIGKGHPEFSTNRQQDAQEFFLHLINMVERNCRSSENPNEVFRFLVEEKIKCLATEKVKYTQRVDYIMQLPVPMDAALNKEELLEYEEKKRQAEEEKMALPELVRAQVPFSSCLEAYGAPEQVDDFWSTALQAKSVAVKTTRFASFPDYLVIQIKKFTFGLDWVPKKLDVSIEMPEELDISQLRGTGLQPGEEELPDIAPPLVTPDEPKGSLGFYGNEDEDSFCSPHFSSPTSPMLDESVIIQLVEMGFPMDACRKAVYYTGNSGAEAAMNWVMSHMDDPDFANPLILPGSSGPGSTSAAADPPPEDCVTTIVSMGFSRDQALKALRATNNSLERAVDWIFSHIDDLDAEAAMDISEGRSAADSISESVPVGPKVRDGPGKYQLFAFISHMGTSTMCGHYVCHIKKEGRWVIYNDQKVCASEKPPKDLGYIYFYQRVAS
In short: as §1

USP54 = USP54 (UniProt Q70EL1)
In short: as §1

USP7 = USP7 (UniProt Q93009)
In short: as §1

USP8 = molecular target: T5, USP8 (UniProt P40818)
T5 sequence (whole entry): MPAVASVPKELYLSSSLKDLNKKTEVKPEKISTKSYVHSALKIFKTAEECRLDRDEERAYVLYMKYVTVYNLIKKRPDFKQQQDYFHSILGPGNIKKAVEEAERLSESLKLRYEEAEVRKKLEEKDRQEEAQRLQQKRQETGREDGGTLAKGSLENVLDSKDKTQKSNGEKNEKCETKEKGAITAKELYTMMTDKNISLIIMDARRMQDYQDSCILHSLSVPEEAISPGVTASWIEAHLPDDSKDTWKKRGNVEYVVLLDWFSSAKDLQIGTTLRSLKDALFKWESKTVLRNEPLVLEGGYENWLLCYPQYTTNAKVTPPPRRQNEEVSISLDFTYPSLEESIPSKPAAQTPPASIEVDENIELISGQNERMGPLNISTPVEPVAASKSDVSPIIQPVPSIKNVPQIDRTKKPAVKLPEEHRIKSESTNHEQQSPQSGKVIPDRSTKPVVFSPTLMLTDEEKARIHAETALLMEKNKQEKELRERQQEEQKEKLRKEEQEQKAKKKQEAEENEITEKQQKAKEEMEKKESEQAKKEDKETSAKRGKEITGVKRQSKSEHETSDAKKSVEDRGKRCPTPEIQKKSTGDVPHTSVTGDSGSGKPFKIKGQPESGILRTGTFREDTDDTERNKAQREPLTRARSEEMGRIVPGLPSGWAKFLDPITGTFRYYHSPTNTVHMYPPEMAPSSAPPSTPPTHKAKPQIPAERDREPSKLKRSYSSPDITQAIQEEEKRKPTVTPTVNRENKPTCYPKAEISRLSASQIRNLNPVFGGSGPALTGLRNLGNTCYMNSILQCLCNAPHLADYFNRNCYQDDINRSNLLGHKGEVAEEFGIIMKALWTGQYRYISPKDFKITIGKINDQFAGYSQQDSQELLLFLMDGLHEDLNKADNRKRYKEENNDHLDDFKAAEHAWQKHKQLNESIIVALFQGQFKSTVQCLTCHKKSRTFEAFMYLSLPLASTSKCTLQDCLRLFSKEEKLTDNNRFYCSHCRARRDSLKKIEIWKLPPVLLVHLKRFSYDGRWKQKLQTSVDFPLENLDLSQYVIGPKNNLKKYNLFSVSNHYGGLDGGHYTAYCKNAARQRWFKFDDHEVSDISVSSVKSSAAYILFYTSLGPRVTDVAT
In short: as §1

USP9X = USP9X (UniProt Q93008)
In short: as §1

UniProt O00487 = molecular target: UniProt O00487
In short: as §1

Measured: log2 ratio of Biotin-Ahx-Ub-VS probe labelling

Chain of USP9X (Q93008 whole entry): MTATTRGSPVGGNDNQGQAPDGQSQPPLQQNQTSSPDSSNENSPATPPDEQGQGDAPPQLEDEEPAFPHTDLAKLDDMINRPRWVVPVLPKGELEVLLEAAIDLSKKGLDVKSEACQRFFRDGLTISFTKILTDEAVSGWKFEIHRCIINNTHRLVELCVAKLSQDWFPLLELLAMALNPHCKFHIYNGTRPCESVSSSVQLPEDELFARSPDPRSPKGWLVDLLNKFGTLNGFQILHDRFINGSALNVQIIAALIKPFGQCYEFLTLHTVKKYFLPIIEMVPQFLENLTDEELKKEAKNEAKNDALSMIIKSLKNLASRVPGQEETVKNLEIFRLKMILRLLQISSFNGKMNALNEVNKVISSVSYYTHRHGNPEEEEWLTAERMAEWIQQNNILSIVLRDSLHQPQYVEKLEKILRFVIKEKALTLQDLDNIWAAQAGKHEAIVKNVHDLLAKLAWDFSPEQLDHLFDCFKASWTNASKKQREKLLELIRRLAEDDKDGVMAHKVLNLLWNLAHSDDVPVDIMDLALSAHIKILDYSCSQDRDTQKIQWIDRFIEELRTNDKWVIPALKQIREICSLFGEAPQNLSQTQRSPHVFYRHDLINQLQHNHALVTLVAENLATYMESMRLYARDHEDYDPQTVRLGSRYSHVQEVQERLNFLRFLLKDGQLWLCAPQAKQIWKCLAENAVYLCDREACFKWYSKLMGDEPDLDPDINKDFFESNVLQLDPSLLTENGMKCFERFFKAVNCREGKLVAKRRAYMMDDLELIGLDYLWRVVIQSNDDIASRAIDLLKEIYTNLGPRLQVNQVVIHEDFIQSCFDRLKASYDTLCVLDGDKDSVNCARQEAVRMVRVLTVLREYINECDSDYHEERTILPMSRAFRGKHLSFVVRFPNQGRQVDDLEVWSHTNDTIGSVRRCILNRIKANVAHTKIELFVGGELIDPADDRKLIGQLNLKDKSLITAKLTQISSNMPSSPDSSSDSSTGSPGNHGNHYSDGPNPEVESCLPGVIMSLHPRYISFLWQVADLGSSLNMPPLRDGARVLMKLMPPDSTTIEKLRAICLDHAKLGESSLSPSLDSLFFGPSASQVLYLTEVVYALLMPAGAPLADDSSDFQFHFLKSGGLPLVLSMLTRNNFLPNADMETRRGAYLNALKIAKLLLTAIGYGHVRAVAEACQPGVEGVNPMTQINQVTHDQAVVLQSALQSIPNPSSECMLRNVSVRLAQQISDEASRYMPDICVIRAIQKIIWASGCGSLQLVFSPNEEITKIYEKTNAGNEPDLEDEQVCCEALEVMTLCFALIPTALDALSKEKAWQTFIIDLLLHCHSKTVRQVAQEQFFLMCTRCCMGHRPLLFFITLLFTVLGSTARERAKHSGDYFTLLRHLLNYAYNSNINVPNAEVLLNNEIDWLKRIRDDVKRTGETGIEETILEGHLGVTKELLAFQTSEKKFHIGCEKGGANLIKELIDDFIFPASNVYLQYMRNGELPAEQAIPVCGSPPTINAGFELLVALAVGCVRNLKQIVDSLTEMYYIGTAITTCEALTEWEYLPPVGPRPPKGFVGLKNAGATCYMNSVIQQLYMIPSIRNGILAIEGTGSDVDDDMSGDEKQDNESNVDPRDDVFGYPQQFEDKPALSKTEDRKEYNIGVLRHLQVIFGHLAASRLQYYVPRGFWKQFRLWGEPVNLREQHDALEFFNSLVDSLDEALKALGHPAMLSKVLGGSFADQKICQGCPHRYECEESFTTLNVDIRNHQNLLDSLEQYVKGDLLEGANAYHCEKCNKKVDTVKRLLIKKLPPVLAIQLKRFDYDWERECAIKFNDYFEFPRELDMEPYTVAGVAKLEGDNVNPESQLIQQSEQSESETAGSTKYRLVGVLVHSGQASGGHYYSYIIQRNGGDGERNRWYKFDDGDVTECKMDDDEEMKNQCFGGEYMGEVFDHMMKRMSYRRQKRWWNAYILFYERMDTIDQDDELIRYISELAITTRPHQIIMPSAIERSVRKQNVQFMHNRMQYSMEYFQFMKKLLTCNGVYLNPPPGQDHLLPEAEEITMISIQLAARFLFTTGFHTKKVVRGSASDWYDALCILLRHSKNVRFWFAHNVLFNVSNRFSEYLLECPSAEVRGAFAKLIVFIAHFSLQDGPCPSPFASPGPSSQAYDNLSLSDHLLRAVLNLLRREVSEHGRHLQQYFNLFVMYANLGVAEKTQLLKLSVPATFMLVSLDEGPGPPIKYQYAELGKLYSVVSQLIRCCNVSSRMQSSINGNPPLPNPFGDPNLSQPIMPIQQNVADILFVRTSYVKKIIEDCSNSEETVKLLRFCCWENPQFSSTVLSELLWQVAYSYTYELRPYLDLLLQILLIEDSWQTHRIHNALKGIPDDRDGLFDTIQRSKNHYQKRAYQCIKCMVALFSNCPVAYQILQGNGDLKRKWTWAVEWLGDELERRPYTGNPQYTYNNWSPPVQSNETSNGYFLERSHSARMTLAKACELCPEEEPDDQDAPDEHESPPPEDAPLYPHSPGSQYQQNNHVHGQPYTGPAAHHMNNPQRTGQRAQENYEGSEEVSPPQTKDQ
Chain of USP54 (Q70EL1 whole entry): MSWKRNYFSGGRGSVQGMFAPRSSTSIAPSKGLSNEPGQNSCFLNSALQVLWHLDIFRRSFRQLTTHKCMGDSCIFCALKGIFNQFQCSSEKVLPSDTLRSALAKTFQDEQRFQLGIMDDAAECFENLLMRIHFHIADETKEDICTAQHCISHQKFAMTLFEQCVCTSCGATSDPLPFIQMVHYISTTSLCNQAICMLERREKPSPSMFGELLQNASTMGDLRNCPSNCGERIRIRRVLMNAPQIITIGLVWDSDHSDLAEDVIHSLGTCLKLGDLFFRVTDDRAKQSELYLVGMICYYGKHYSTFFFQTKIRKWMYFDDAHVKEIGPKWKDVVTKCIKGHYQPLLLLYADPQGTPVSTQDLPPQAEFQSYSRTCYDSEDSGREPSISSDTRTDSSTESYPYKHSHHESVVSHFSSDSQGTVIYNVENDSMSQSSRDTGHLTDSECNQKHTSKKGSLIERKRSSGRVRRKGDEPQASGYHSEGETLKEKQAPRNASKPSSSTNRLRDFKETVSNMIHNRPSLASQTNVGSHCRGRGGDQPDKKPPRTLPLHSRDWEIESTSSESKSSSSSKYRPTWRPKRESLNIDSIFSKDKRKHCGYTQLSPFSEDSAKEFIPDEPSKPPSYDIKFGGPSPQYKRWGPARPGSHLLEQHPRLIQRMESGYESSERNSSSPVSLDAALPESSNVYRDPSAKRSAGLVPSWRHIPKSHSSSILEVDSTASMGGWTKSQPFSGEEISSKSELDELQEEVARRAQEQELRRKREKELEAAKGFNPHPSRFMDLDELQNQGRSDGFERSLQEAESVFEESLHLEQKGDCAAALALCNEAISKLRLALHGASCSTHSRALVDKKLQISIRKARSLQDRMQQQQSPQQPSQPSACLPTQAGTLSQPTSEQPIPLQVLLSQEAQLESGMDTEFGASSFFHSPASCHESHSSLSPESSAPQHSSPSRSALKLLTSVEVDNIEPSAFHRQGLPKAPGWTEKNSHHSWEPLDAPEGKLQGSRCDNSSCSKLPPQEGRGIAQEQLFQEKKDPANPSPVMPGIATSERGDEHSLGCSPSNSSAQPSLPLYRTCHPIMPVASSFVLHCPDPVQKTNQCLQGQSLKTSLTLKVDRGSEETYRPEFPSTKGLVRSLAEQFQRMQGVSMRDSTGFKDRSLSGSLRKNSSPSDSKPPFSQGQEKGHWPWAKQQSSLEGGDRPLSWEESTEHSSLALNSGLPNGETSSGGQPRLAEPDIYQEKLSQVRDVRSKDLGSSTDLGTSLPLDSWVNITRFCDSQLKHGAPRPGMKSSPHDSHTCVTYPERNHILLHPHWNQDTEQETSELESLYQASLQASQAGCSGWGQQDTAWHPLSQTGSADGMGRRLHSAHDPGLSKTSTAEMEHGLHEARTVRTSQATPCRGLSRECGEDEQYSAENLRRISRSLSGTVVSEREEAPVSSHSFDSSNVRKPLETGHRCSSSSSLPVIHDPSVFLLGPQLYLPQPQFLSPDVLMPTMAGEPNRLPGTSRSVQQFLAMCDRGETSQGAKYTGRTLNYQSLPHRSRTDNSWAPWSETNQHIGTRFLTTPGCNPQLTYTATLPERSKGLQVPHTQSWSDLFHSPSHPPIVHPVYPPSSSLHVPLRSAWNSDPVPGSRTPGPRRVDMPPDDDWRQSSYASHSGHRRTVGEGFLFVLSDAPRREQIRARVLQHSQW
Chain of USP46 (P62068 whole entry): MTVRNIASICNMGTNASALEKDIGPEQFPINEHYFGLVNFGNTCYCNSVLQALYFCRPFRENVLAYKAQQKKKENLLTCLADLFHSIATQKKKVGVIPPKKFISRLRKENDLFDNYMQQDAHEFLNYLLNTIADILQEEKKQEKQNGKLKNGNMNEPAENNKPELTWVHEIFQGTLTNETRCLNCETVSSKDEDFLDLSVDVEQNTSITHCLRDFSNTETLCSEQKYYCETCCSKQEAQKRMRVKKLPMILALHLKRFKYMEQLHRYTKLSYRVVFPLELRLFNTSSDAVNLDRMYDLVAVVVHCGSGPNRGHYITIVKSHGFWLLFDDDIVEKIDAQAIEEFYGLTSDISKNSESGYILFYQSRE
Chain of UniProt O00487 (O00487 whole entry): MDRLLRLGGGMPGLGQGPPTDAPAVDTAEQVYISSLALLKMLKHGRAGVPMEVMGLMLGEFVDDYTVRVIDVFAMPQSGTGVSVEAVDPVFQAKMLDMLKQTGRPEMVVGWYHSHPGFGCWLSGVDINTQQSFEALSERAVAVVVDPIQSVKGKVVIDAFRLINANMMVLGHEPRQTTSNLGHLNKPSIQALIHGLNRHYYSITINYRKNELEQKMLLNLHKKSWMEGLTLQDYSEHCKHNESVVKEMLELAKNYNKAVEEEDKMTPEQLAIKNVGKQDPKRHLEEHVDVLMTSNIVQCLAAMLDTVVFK

CS(=O)(=O)c1ccc(CNC(=O)CCl)cc1
inactive: USP42 0.283 | USP46 -0.122 | USP47 -0.0551 | USP48 -0.0444 | USP5 -0.111 | USP54 0.392 | USP7 -0.145 | USP8 -0.0148 | USP9X -0.103 | UniProt O00487 -0.101
